Only some compounds are listed: those with a hit (about 7.9% of all), similar ones and a draw of the others.
HCV inhibitor – inhibitors of hepatitis C virus infection; Huh7.5.1 HCVcc-Cre infection, luciferase reporter, 44 h; Potency, µM (series often up to 41.8 µM), for inactives: at the highest dose activity change, negative = inhibition, most hits filed as inhibitors; actives 3.4% (n = 340,000); AID 651820; active = well fitted inhibition curve with a large enough effect; inconclusive = small, poorly fitted or top-dose-only effect, or another doubt; inactive = no such curve, though single readings can be large or run the other way; also: potency is read from the fitted curve at half-maximal effect
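Infectious HCVcc-Cre (~0.5 moi) was added to cells just after compound, with cells seeded 4 h earlier at 1,000 per well. Luciferase activity after 44 h culture reported infection; substrate was incubated 15 min at room temperature before reading.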
MARV entry inh – Marburg virus entry inhibition; actives 1.8% (n = 300,000); Marburg virus pseudotyped entry inhibition, cell reporter; Potency, µM (highest dose often 37.8 µM), inactives show at the highest dose activity change, negative = inhibition, usual class: inhibitors; calls by dose curve; tested in HEK293 cells; also: potency is read from the fitted curve at half-maximal effect
LASV entry inh – inhibitors of Lassa virus binding or cell entry; Potency, µM (top dose mostly 37.9 µM), for inactives: top-dose activity change, negative = inhibition, most hits filed as inhibitors; Lassa virus pseudotype entry inhibition, cell reporter; AID 540256; actives 1.2% (n = 300,000); calls by dose curve; tested in HEK293 cells; also: potency is read from the fitted curve at half-maximal effect; nearly all actives have a fitted effect of over 50% in size
FMDV antiviral – foot and mouth disease virus antiviral activity | FMDV antiviral cell-based qHTS | Potency, µM (doses to about 57.9 µM), for the others: at the top dose activity change, negative = inhibition, hits mostly inhibitors | actives 1.2% (n = 410,000) | AID 1159524; calls by dose curve; tested in HEK293T cells; also: read-out not given here; potency is read from the fitted curve at half-maximal effect; nearly all actives have a fitted effect of over 45% in size
HCMV antiviral – human cytomegalovirus inhibition | HFF cells, HCMV-luciferase reporter, 72 h; stronger effect = lower value | activity change, negative = inhibition, % at 57.5 µM | actives 4.5% (n = 410,000) | AID 1259415; in the data active = activity change below about -60%; inconclusive = no clear call, values can overlap the other calls; inactive = above about -39%
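Screen run at 2 compound doses on HFFs infected with reporter HCMV, MOI 1 PFU/cell. Luciferase activity from cell lysates at 72 h post infection gave inhibition relative to buffer-only and Salinomycin wells.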
Starred values were filed as active, the others as inactive; ? = inconclusive; . = not tested or not shown; [ ] = another dose, or the depositor's remark. % is scaled to controls: 0 for no effect and ±100 for the full control effect.

SMILES | HCV inhibitor | MARV entry inh | LASV entry inh | FMDV antiviral | HCMV antiviral
Nn1c(SCc2ccc(Br)cc2)nnc1-c1ccncc1 | -3% | . | . | -7% | -63*
COc1cccc(N(C(=O)c2ccco2)c2nc(-c3sc(NC(=O)c4ccco4)nc3C)cs2)c1 | 4µM* | -2% | . | -6% | ?
CC(=O)c1c(C)[nH]c(C(=O)CSc2ncnc3sc(-c4ccccc4)cc23)c1C | ? | ? | -1% | 0% | -77*
COc1cccc(Nc2ccc(N3CCCCC3)cc2)c1OC | . | . | . | 26% | -99*
Cc1ncc2c(c1CNC(=O)c1ccc3c(c1)OCO3)CCN(C(=O)c1csc3c1CCCC3)C2 | . | . | . | 1% | .
COc1ccc2c3c([nH]c2c1)[C@@H](CO)N(C(=O)CC1CC1)CC31CCN(Cc2ccncc2)CC1 | . | . | . | . | -74*
Cc1cc(C)nc(SCc2ccc(C(=O)N/N=C/c3ccncc3)cc2)n1 | -11% | 4%[46.1 µM] | -2%[46.1 µM] | -6% | 19
Cc1cnccc1NC(=O)c1cccs1 | -26% | -1% | 3% | -12% | -62*
CCCCn1c(=O)[nH]c(=O)c2c1nc(-c1ccc(C)c([N+](=O)[O-])c1)n2CC | ? | ? | ? | -22% | 66
Cc1ccc(C(=O)N2CC(C)SC2=Nc2cccc(S(=O)(=O)N(C)C)c2)cc1 (stereo not drawn) | -12% | -12% | 3.2µM* | -19% | -30
O=S(=O)(c1cc(Br)ccc1Br)N1CCC(c2noc3ccccc23)CC1 | . | . | . | . | -9
O=S(=O)(c1ccc(NC(=S)NN=C(Cc2ccccc2)Cc2ccccc2)cc1)N1CCOCC1 | 10µM* | 12%[46.1 µM] | ? | 0% | -33
Cc1cc(C(=O)COC(=O)Cc2n[nH]c(=O)c3ccccc23)c(C)n1-c1ccc2c(c1)OCCO2 | -27% | 8% | -14% | ? | -77*
CN(C(=O)c1cccc(NC(=O)C2CCN(C(=O)OC(C)(C)C)CC2)c1)C1CCCCC1 | 10µM* | . | . | ? | -9
COc1ccc(N(C(=O)c2cccc(C)c2)S(=O)(=O)c2ccc(C)cc2)cc1 | . | . | ? | -12% | -12
C=CCSc1n[nH]c(-c2ccccc2)n1 | 0% | ? | 11% | 22% | -89*
Cc1cc(C2CCCCC2)n(O)c(=O)c1 | ? | . | . | -28% | -78*
O=C(Nc1ccc(C(=O)OCc2cc(=O)n3nc(C4CC4)sc3n2)cc1)c1ccccc1 | . | . | 15%[46.1 µM] | ? | 6
Cc1cc(N2CCC(C)CC2)c(F)cc1[N+](=O)[O-] | 0% | 0% | 0% | 1% | -12
O=C(Nc1ccc(F)cc1)N1CCN(C(=O)c2nsc3ccccc23)CC1 | . | . | 2%[46.1 µM] | -17% | ?
CC1=Nc2ccccc2/C1=C\c1sc(Nc2ccc(C)cc2)nc1O | ? | ? | ? | 0% | -89*
O=C(CN1CCN(c2ccccc2O)CC1)Nc1cc(S(=O)(=O)N2CCCC2)ccc1Cl | 11µM* | . | . | -21% | -16
Clc1ccc(OCc2cc(-c3ccccc3)no2)c(Cl)c1 | -24% | 7.1µM* | 11µM* | -58% | 4
CCOC(=O)c1sc2ncnc(N3CCN(CC)CC3)c2c1C | ? | -6%[46.1 µM] | 5% | 2% | ?
Cc1nc2sccn2c(=O)c1S(=O)(=O)NCc1ccc(F)cc1 | . | . | 8%[46.1 µM] | 2% | 5
SMILES | HCV inhibitor | MARV entry inh | LASV entry inh | FMDV antiviral | HCMV antiviral
Cc1cc(C)cc(SCc2noc(C(=O)NCCCN3CCOCC3)c2C(=O)NCCCN2CCOCC2)c1 | 1µM* | . | . | -5% | -29
C=CCn1c(O)c(/C=C2/C=CC=N2)c(=O)[nH]c1=O | 0% | . | . | -6% | 15
COc1ccc(-n2nc(C(=O)NCC(=O)Nc3cc(Cl)c(OC)cc3OC)c3ccccc3c2=O)cc1 | 32µM* | ? | -2% | -11% | 16
O=C(CSc1nc(-c2cccs2)cc(C(F)(F)F)n1)NCc1ccccc1 | 4µM* | -28% | 2% | -13% | -17
Cc1c(C(=O)NCC(C)(C)N2CCOCC2)cnn1-c1nccc(-c2cccs2)n1 | . | . | . | -6% | .
O=C(Nc1ccc(F)cc1)c1ccc2c(=O)n3c(nc2c1)CCCCC3 | ? | . | 4%[46.1 µM] | -9% | 33
CCOC(=O)c1ccc(N2C(=O)c3[nH]nc(-c4ccc(OC)cc4)c3C2c2ccc(C)cc2)cc1 (stereo not drawn) | . | ? | ? | -15% | -83*
O=C(c1ccc2c(c1)OCO2)C1CCCN(C2CCN(CCc3ccccc3)CC2)C1 (stereo not drawn) | 3.5µM* | 7.1µM* | ? | -8% | -14
O=C(CN1C(=O)COc2ccc(S(=O)(=O)Nc3ccccc3)cc21)NCc1ccccc1Cl | . | . | 1%[46.1 µM] | 9% | -106*
COc1ccc(-c2sc3ccccc3c2C#CC2(O)CCCCC2)cc1 | ? | . | . | -16% | -16
Cc1oc(-c2ccccc2Cl)nc1CSc1nc2c(c(=O)[nH]1)CCC2 | 1%[8.37 µM] | 26% | -2% | 22µM* | -15
CCSC1=C(C#N)C(c2ccccc2OC)CC(=O)N1 (stereo not drawn) | -8% | . | . | -10% | -75*
O=C(C1CC1)N1CCc2cc(Br)cc(S(=O)(=O)NC3CCCCC3)c21 | 7.1µM* | ? | ? | 24% | -15
O=C(CSc1cn(CCNC(=O)c2ccc3ccccc3c2)c2ccccc12)NCc1ccco1 | ? | . | . | ? | -68*
COc1cc(NC(=O)c2c(C)oc3c2C2=NCCN2C=N3)cc(OC)c1OC | . | . | 1%[46.1 µM] | -6% | -7
CC(=O)c1ccc(Nc2c3c(nc4ccccc24)CCCC3)cc1 | ? | . | . | ? | -14
COCCN(CCOC)S(=O)(=O)c1ccc(C(=O)Nc2nc(C)c(C(C)=O)s2)cc1 | 9% | 27% | 27% | 44% | 52
O=C(Nc1ccc(-c2noc(CCc3ccccc3)n2)cc1)c1ccco1 | ? | ? | ? | -32% | -88*
CC(C)(C)c1cnnn1-c1cccc([N+](=O)[O-])c1 | 9% | 6%[46.1 µM] | -22%[46.1 µM] | -5% | -66*
O=C(NCCc1c[nH]c2ccccc12)C(=O)c1c[nH]c2ccccc12 | 6% | . | . | 7% | -8
COc1ccc(NC(=O)CSc2ncc(-c3ccc(Cl)cc3)[nH]2)cc1OC | . | 2%[46.1 µM] | -4%[46.1 µM] | -18% | -21
FC(F)(F)c1cccc(-c2cc3c(Nc4ccncc4)nccc3[nH]2)c1 | . | . | . | . | -15
Fc1ccc(COc2cccc(CNCc3ccncc3)c2)cc1 | ? | 6.3µM* | -11% | -22% | -71*
CSc1nsc(SCC(=O)Nc2ccc(O)c(C(=O)O)c2)n1 | 17% | 2%[46.1 µM] | 20%[46.1 µM] | 2% | 8
Cc1ccccc1OCC(O)COc1ccccc1C | -22% | 3%[46.1 µM] | ? | 16% | -100*
CCOC(=O)Cn1c(=N)n(CCOc2ccc(OC)cc2)c2ccccc21 | -3% | ? | -11%[46.1 µM] | -7% | 2
COC(=O)CC=C1c2ccccc2OC[C@@H](OC)[C@H]1C | . | 2%[14.2 µM] | . | . | .
